# Results reported in ChEMBL document CHEMBL4513216, “Probing the Open Global Health Chemical Diversity Library for Multistage-Active Starting Points for Next-Generation Antimalarials” (ACS Infect Dis, 2020).
# Screen size: about 68,000 compounds; about 2,700 (4%) showed an effect of 50% or more. The entries come from a sample that favours strong results as a whole.
# Tested on: Plasmodium berghei
# Experiment: Screen against P. berghei liver stage (PbLuc), transformed with Luciferase, at 2uM
# Format: functional, HepG2
# Conditions: tested at 2 uM
row,Structure (SMILES),INHIBITION [%]
1,COc1ccccc1C(C)CC(=O)N1CC[C@H](O)C1 (some centres undefined),-22.65
2,CN(CC1COCCO1)c1ncnc2cc(F)ccc12 (centres undefined),22.62
3,COc1ccc(CN2CCC3(CC2)CCN(CC2CC2)C3=O)cc1,-0.64
4,O=C(COCCOc1ccccc1)N1CCCC(n2ccnc2)C1 (centres undefined),29.12
5,O=C(Cc1cccs1)NCC(=O)Nc1cn[nH]c1,28.49
6,CC(C)S(=O)(=O)NCC1CCCN(C(=O)c2ccc(Cl)cc2)C1 (centres undefined),16.82
7,Cc1cnn(CC2CN(Cc3nc(C4CC4)no3)CCO2)c1 (centres undefined),-18.67
8,CN(C)CCN1CCO[C@H]2CCN(C(=O)c3cccs3)CC[C@@H]21,33.11
9,CN(C)Cc1cc(=O)n2c(n1)CN(C(=O)c1ccc[nH]1)CCC2,-16.33
10,CCOc1c(Br)cc(CNCCc2nnc3n2CCCCC3)cc1OC,23.16
11,CNC(=O)c1cccnc1NCc1ccc(-n2cccn2)cc1,-6.98
12,CC(C)(C)OC(=O)NCCNC(=O)c1ccc2cc[nH]c2c1,13.72
13,Cc1occc1C(=O)N1CCC2(CCCN(c3ncc(F)cn3)C2)C1 (centres undefined),-13.37
14,Cc1nc(CN2CCCC(N(C)Cc3nnc(C4CC4)o3)C2)no1 (centres undefined),-10.47
15,Cc1noc(C(C)C)c1C(=O)NCC(c1ccsc1)N(C)C (centres undefined),63.95
16,CS(=O)(=O)CCC(=O)N(CCc1cccc(F)c1)C1CC1,29.22
17,Cc1ccc(NC2CCN(C(=O)c3nccc4ccccc34)CC2)nn1,-27.5
18,Cc1cc(-c2cnn(CCNC(=O)c3cc[nH]n3)c2C2CC2)on1,-2.47
19,O=C(Nc1cc(F)ccc1OCC1CCCO1)N1CCSCC1 (centres undefined),9.23
20,CN(CC(=O)NCc1ccccn1)C1CCCN(c2cccnn2)C1 (centres undefined),-117.12
21,Cc1ncc(C(=O)N2CCCC(n3nc(C)nc3C)C2)c(C(C)C)n1 (centres undefined),24.02
22,COc1ccc(-c2cc(CN)nc3ccnn23)cc1,-11.81
23,CC(C)(C)SCC(=O)NC(C)(C(N)=O)c1cccc(Cl)c1 (centres undefined),-20.64
24,COC(=O)c1ccc(NC(C)c2ccc3c(c2)CCC(=O)N3)nn1 (centres undefined),34.22
25,CN(C)S(=O)(=O)N1CCC(c2ccncn2)CC1,-5.42
26,Cc1cccc(-c2nc(CN3CCCC3Cn3cc(C)cn3)no2)c1 (centres undefined),1.36
27,O=C(NCCc1cccs1)N1CCCC1CCCO (centres undefined),8.03

row,Structure (SMILES),INHIBITION [%]
1,Cc1nccc(NCc2cc3n(n2)CCCN(S(C)(=O)=O)C3)n1,8.89
2,Cc1ccc(C)c(OC(C)C(=O)NCCNc2cccnc2)c1 (centres undefined),33.36
3,O=C(NCCN1CCOCC1)c1ccc(-c2ccc(F)cc2)nc1O,58.75
4,O=c1c(=CS(=O)(=O)Nc2ccccc2)[nH]c(=O)n2cccc12,53.68
5,Cc1nc(CN2C[C@@H](CN3CCOCC3)[C@@H](CO)C2)c2ccccn12,25.81
6,COc1cccc(-n2c(C)cc(C(=O)NC(C)(C)C(N)=O)c2C)c1,50.05
7,CC(C)(C)NC(=O)C1(Cc2ccccc2-c2ccncc2)CCOCC1,16.55
8,COc1ccccc1CC(=O)N1CCCC(n2nc(C)nc2C)C1 (centres undefined),59.23
9,O=C(CCC(F)(F)F)N1CCCC2(CCC(=O)N(CC3CC3)C2)C1 (centres undefined),-6.04
10,CC(C)(C)C(O)CN1CCN(Cc2cccc(C#N)c2)CC1 (centres undefined),-4.89
11,O=C(CCn1cncn1)Nc1ccc(F)cc1OCC1CC1,14.47
12,O=C(C1CCC2(CCN(c3nncs3)CC2)C1)N1CCCC1 (centres undefined),58.08
13,O=C(Nc1cccc(C2SCCS2)c1)C1CCCN1c1nccs1 (centres undefined),-7.88
14,COc1ccc(S(=O)(=O)NCCCc2nnc3nc(C)cc(C)n23)cc1,12.7
15,Cc1cc(C(=O)N2CCc3nc(C4CCCN4)ncc3C2)cs1 (centres undefined),40.31
16,CC(C)C(c1cccnc1)N(C)C(=O)Cc1c(F)cccc1F (centres undefined),54.29
17,O=C1CC(c2ccc3ccccc3n2)c2c(n[nH]c2C2CCC2)N1 (centres undefined),46.3
18,Cc1cc(C)n(CC2CCCN2C(=O)c2cccnc2N(C)C)n1 (centres undefined),56.02
19,Cc1occc1C(=O)N1CCOCC2(CCN(Cc3nccs3)C2)C1 (centres undefined),3.85
20,CCc1ccc(S(=O)(=O)Nc2ccn(CC(=O)OC)n2)cc1,11.9
21,CC[C@@H]1N(Cc2ccsc2)CCC[C@]12CCC(=O)N2C,62.46
22,CN1[C@@H](C(=O)NCC2CC2)C[C@@H]2CN(Cc3ccsc3)C[C@@H]21,59.5
23,CCC(=O)N1CCC2(COCc3cnc(N4CCOCC4)nc32)C1 (centres undefined),35.84
24,CCN(C)Cc1cccc(CNC(=O)CSCc2ccccn2)c1,72.94
25,COCCCNc1ncc(-c2cccc(F)c2)c(-c2nccn2C)n1,-18.57
26,O=C(c1ncccn1)N1C[C@@H]2CN(Cc3cccnc3)CCO[C@@H]2C1,22.62
27,CN(Cc1ccccn1)C(C(=O)O)c1ccc2c(c1)OCO2 (centres undefined),13.86
